About 17,000 (4.7%) of roughly 360,000 compounds were called active. Not shown: some 5% with an inconclusive outcome. This excerpt belongs to a sample that is enriched for actives. A number with no mark means an inactive call. No stated cut-off is given here; in the data, active means activity change below about -50%; inconclusive means mostly about -30% to -49%; inactive means weaker than that.
Assay: qHTS for Inhibitors of Inflammasome Signaling: IL-1-beta AlphaLISA Primary Screen
Details: THP-1 LPS/ATP IL-1B secretion, 16 h; at 57.5 µM, active compounds read low
How it was run: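 Secreted IL-1B measured by AlphaLISA bead assay after 16 h compound exposure of THP-1 cells; compounds (final up to 57.5 uM) added 1 h before LPS (250 ng/mL) and ATP (1.25 mM) stimulation; lower signal means less secretion.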
On the % scale 0 is the no-effect control and ±100 the full control effect.

Row | Structure (SMILES) | activity change
1 | COCCN(C(=O)C(C)C)c1nnc(-c2ccc(C(C)(C)C)cc2)s1 | -83.8% (active)
2 | Cc1cccc(NS(=O)(=O)c2ccc(C)c(C(=O)NCC(c3ccccc3)N(C)C)c2)c1 (centres undefined) | -29.1%
3 | COCCn1cnc2c1c(=O)n(Cc1ccc(Br)cc1)c(=O)n2Cc1ccccc1 | -61.2% (active)
4 | COc1cc(Br)cc(/C=N/c2ncn[nH]2)c1O | -55.5% (active)
5 | Cc1ccccc1C(OCCN(C)C)C1CCCCC1 (centres undefined) | -55.7% (active)
6 | Fc1ccc(N2N=C(c3cccs3)CC2c2ccco2)c(F)c1 (centres undefined) | 5.22%
7 | C=CCSc1nc(Cc2ccc(Cl)cc2)nc2ccccc12 | -12.9%
8 | OC(CNCc1ccc(Cl)c(Cl)c1)c1ccccc1 (centres undefined) | -69.4% (active)
9 | O=C(CSc1ccc(Cl)cc1)NC1CC1 | 3.85%
10 | CC1(C(=O)NS(=O)(=O)c2ccccc2)CCN1C(=O)Cc1ccc(-c2ccccc2)cc1 (centres undefined) | -14.7%
11 | O=C(COc1ccccc1Cl)Nn1cnnc1 | 26.3%
12 | CCCCn1c(-c2cccc(C)c2)nc2cc3[nH]c(=O)c(C(C)C)nc3cc21 | -61% (active)
13 | CCCCN1CC(C)(C)[C@H](CC(=O)Nc2ccc(Br)cc2)C1=O | -25.6%
14 | OCCNc1nc(Nc2ccc(Cl)c(Cl)c2)nc2ccccc12 | -92.5% (active)
15 | COc1ccc(-c2cc(C(F)(F)F)nc(SCCC(=O)NCc3ccco3)n2)cc1 | -20.3%
16 | OCC1(Cc2ccccc2C(F)(F)F)CCN(Cc2cccc3cnccc23)CC1 | -72.4% (active)
17 | CCN1CCCC1CNC(=O)c1cc2cc(OC)c(OC)cc2[nH]1 (centres undefined) | -7.87%
18 | COc1cc(OC)cc(C(=O)NCCCn2ccnc2)c1 | 20.1%
19 | CC1CCCC(NC(=O)COC(=O)c2ccccc2C(=O)N(C)C2CCCCC2)C1C (centres undefined) | -16.9%
20 | O=C(CCC(=O)OCc1ccc(Cl)cc1)Nc1ccccc1 | 15%
21 | CCOC(=O)[C@]12CCCC=C1N(CCC1=CCCCC1)C(=O)[C@H](CC(=O)NCCCOC)C2 | 60.5%
22 | Cc1ccc(O)c(-c2cc(C(=O)Nc3c(C)n(C)n(-c4ccccc4)c3=O)[nH]n2)c1 | 0%

Row | Structure (SMILES) | activity change
23 | O=C(Nc1ccccc1)N1CCN(C2c3ccccc3-c3ccccc32)CC1 | -15.2%
24 | C/C(=C\C(=O)c1cccnc1)Nc1ccc(C)c(C)c1 | -17.1%
25 | C#CCOc1ccc(/C=C2/C(=O)NN(c3ccccc3)C2=O)cc1OC | 11.3%
26 | CCOc1c(OC)cc(C2C(C#N)=C(N)Oc3n[nH]c(-c4ccncc4)c32)cc1OC (centres undefined) | 25.5%
27 | CCOc1cc(/C=C2\SC(N3CCCC(C)C3)=NC2=O)ccc1O (centres undefined) | -57.3% (active)
28 | O=c1[nH]cnc2c1c(-c1ccccc1)cn2-c1ccc(F)cc1 | -91.8% (active)
29 | CCOc1ccc2[nH]c(=O)c(CN(Cc3nnnn3CCc3ccccc3)CC3CCCO3)cc2c1 (centres undefined) | -29.1%
30 | O=C(O)CSc1c2c(nc3cc(C(=O)Nc4cccc(C(F)(F)F)c4)ccc13)CCCC2 | -26.7%
31 | CCC(C)(C)NC(=O)CN(Cc1cccs1)C(=O)CNS(=O)(=O)c1ccc(F)cc1 | 4.73%
32 | O=C1c2ccccc2-c2ncnc3c(N4CCOCC4)cc(N4CCOCC4)c1c23 | -66.7% (active)
33 | O=C(CCN1C(=O)c2ccncc2C1=O)Nc1cc(F)ccc1F | 36.2%
34 | CCCCCCN1C[C@H](O)[C@@H](n2cc(C3CC3)nn2)C[C@@H]1c1ccc(Cl)cc1 | 82%
35 | CCCCSc1nc2c(c(=O)n1CC)SC(C)C2 (centres undefined) | 25.4%
36 | CCOC(=O)N/N=C/c1cccnc1 | 33.8%
37 | CCOC(=O)CNc1nc(Cl)nc(Nc2ccc(OC)cc2OC)n1 | -6.02%
38 | CCc1nc2c(OCCOc3ccccc3)cccn2c1N(C)C(=O)c1ccccc1F | -0.777%
39 | COCCNC(=O)CN(Cc1ccco1)C(=O)CCC(=O)Nc1nccs1 | -4.97%
40 | CC1(C)OC(=O)C2=C(C[C@@H](C3CC3)O[C@H]2c2ccc(Cl)cc2)O1 | 6.02%
41 | CC(=O)Nc1ccc(C(=O)OCC(=O)Nc2ccc([N+](=O)[O-])cc2C(F)(F)F)cc1 | -1.11%
42 | CCNC(=O)C1(C)CCCN1C(=O)c1ccc(N(C)C)cc1 (centres undefined) | 15.5%
43 | NS(=O)(=O)c1ccc(CCNC(=O)CNC(=O)Cc2ccccc2)cc1 | 12.6%
44 | CC(C)C(NC(=O)OCc1ccccc1)C(=O)OCC(=O)N1C(C)CCCC1C (centres undefined) | -2.86%

Row | Structure (SMILES) | activity change
45 | COC(=O)c1cc(S(=O)(=O)NC2CCN(Cc3ccccc3)CC2)cn1C | -1.73%
46 | Cc1cccc(-n2cc(CN3CCN(C(=O)c4ncn[nH]4)CC3)c(-c3cccc(F)c3)n2)c1 | 0.119%
47 | Cc1[nH]c2ccccc2c1C(=O)c1cc([C@H](NC(=O)OC(C)(C)C)C(C)C)sc1N | -6.92%
48 | O=C(Nc1ccncc1)c1cc2ccccc2o1 | -4.22%
49 | Cc1nc2ccccc2c(C(=O)O)c1-c1ccccn1 | 12.8%
50 | CC(C)C1CCN(C(=O)C2CCC(=O)N(C3CCCCCC3)C2)CC1 (centres undefined) | -3.63%
51 | COC(=O)c1ccc(CNC(=O)Cn2cc(C)c(=O)[nH]c2=O)cc1 | 15.5%
52 | CCOC(=O)C1CCCN(C(=O)/C=C/c2ccc(OC)cc2)C1 (centres undefined) | -6.92%
53 | CCCCn1c(N)c(N(CC(C)C)C(=O)c2ccc(Br)o2)c(=O)[nH]c1=O | -3.41%
54 | Cc1nc(N)sc1-c1ccccc1 | -26.3%
55 | O=C(OCc1ccccc1)N1CCC2CC1c1cc(N3CCN(S(=O)(=O)c4cc(Cl)cc(Cl)c4)CC3)ccc12 (centres undefined) | 21.9%
56 | C=CCC1(C(=O)N(C)Cc2ccccc2)CCN(C(=O)OC(C)(C)C)CC1 | -21.2%
57 | COc1ccccc1-n1cnc2cc(NS(=O)(=O)c3ccccc3)ccc21 | -2.81%
58 | COCCNC(=O)COc1ccc(N(C)S(=O)(=O)c2ccc3ccccc3c2)cc1 | 22.7%
59 | O=C(CCCOc1ccc(Cl)cc1Cl)NNC(=O)C1CCC1 | -7.73%
60 | COc1cccc(-c2cc3nc(NCCOc4ccccc4Cl)n(C)c(=O)c3s2)c1 | 33.6%
61 | C=C(C)COc1ccc(-c2ncncc2-c2ccc(OC)cc2)c(O)c1 | -58.4% (active)
62 | Cc1cc(C)c(-c2c(O)c3ccccc3n(C)c2=O)c(C)c1 | 13%
63 | CCC(C)N1C(=O)S/C(=C/c2ccc(Sc3nc4ccccc4[nH]3)o2)C1=O (centres undefined) | -96.1% (active)
64 | CCCCNC(=O)C[C@@H]1C[C@@]2(C(=O)OCC)CCC=C2N(Cc2cccc3ccccc23)C1=O | -0.516%

From PubChem BioAssay AID743279 (National Center for Advancing Translational Sciences (NCATS), 2014)
